± gives the standard deviation of the averaged measurements.
Tests used:
[1] = tested on: DLD1; assay: cell viability (CellTiter-Glo) relative to plate median (fraction of plate median); higher = more viable cells; conditions: 5 µM; treatment time 24 h; reporter: 7TFP
Method in brief: (§1)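 Cells were seeded in 384-well plates; these were colorectal cancer lines stably transduced with lentiviral 7TFP or TCF4/Wnt firefly luciferase reporters. After 24 h, library compounds went in at a final 5 µM, and exposure lasted 24 h. Parallel plates were then read for firefly luciferase or CellTiterGlo luminescence, each well normalised to its plate median, with two independent replicates averaged.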

[2] = tested on: HCT116; assay: as above; conditions: 5 µM; treatment time 24 h; reporter: TCF4/Wnt
Method in brief: as §1

[3] = tested on: SW480; assay: as above; conditions: 5 µM; treatment time 24 h; reporter: 7TFP
Method in brief: as §1

[4] = tested on: DLD1; assay: TCF/Wnt firefly luciferase reporter signal relative to plate median (fraction of plate median); higher = higher Wnt reporter signal; conditions: 5 µM; treatment time 24 h; reporter: 7TFP
Method in brief: as §1

[5] = tested on: SW480; assay: as above; conditions: 5 µM; treatment time 24 h; reporter: 7TFP
Method in brief: as §1

SMILES | cell viability [1] | cell viability [2] | cell viability [3] | TCF/Wnt firefly luciferase reporter signal [4] | TCF/Wnt firefly luciferase reporter signal [5]
COCCCOc1cc(C[C@@H](C[C@H](NC(=O)OC(C)(C)C)[C@@H]2C[C@@H](C(C)C)C(=O)O2)C(C)C)ccc1OC [Borrelidin derivative (C30H49NO7)] | 1.01 ± 0.072 | 0.995 ± 0.036 | 0.959 ± 0.025 | 0.963 ± 0.12 | 0.9975 ± 0.0035
C[C@H](CCC(=O)O)[C@H]1CC[C@H]2[C@@H]3[C@@H](O)C[C@@H]4C[C@H](O)CC[C@]4(C)[C@H]3CC[C@]12C | 0.966 ± 0.029 | 1.01 ± 0.025 | 0.958 ± 0.028 | 0.89 ± 0.061 | 1.02 ± 0.09
COc1c(C)c2c(c(O)c1C/C=C(\C)CCC(=O)O)C(=O)OC2 | 1.03 ± 0.12 | 0.802 ± 0.03 | 1.03 ± 0.065 | 1.045 ± 0.0071 | 1.14 ± 0.11
CNC[C@H](O)c1ccc(O)c(O)c1 | 0.9995 ± 0.00071 | 1.05 ± 0.021 | 0.916 ± 0.064 | 1.11 ± 0.064 | 1.12 ± 0.042
CCN(CC)CCCC(C)Nc1c2ccc(Cl)cc2nc2ccc(OC)cc12 (stereo not given) | 1.02 ± 0.014 | 0.886 ± 0.19 | 1.05 ± 0.014 | 1.11 ± 0.042 | 0.888 ± 0.036
N#CN=C(NCCCCCCOc1ccc(Cl)cc1)Nc1ccncc1 | 0.954 ± 0.021 | 1.01 ± 0.03 | 0.87 ± 0.046 | 1.15 ± 0.057 | 1.14 ± 0.21
CC(=O)Oc1cc2c(c(C)c1OC(C)=O)CC=C1[C@@]2(C)CC[C@@]2(C)C3C[C@](C)(C(=O)O)CC[C@]3(C)CC[C@]12C (stereo not given in full) | 0.903 ± 0.12 | 0.958 ± 0.16 | 0.953 ± 0.081 | 0.869 ± 0.064 | 0.898 ± 0.12
CC1(C)C(=O)CC[C@@]2(C)C1C[C@@H](O)[C@@]1(C)C3=CC(=O)O[C@@H](c4ccoc4)[C@]3(C)CCC21 (stereo not given in full) | 0.9595 ± 0.0035 | 1.06 | 0.969 ± 0.027 | 0.937 ± 0.028 | 0.967 ± 0.013
CC[C@H]1OC(=O)C[C@@H](O)[C@H](C)[C@@H](O[C@@H]2O[C@H](C)[C@@H](O)[C@H](N(C)C)[C@H]2O)[C@@H](CCN2C[C@H](C)C[C@H](C)C2)C[C@@H](C)C(=O)/C=C/C(C)=C/[C@@H]1CO[C@@H]1O[C@H](C)[C@@H](O)[C@@H](OC)[C@H]1OC | 0.981 ± 0.041 | 1.1 ± 0.05 | 0.972 ± 0.021 | 1.02 ± 0.077 | 1.09 ± 0.064
CN(C)CCc1c[nH]c2ccc(Cn3cncn3)cc12 | 0.968 ± 0.011 | 1.09 ± 0.064 | 1.03 ± 0.042 | 1.09 ± 0.2 | 1.07 ± 0.099
CC(=O)OCC1=C(C(=O)O)N2C(=O)[C@@H](NC(=O)Cc3cccs3)[C@H]2SC1 | 1.05 ± 0.021 | 1.06 ± 0.021 | 1.03 ± 0.028 | 0.953 ± 0.016 | 1 ± 0.028
CC(C)(O)CC[C@@H](O)[C@](C)(O)[C@H]1CC[C@@]2(O)C3=CC(=O)[C@@H]4C[C@@H](O)[C@@H](O)C[C@]4(C)[C@H]3CC[C@]12C | 0.977 ± 0.021 | 1.08 ± 0.042 | 1.01 | 1.1 ± 0.21 | 1.14 ± 0.064
CNS(=O)(=O)Cc1ccc2[nH]cc(CCN(C)C)c2c1 | 1.08 ± 0.099 | 1.07 ± 0.05 | 0.9885 ± 0.0078 | 1.07 ± 0.099 | 1.07 ± 0.028
Cc1ccc(-c2cc(C(F)(F)F)nn2-c2ccc(S(N)(=O)=O)cc2)cc1 | 0.972 ± 0.097 | 1.02 ± 0.087 | 0.987 ± 0.047 | 0.919 ± 0.013 | 0.947 ± 0.04
